# TDP1 inh: blocks human tyrosyl-DNA phosphodiesterase 1 | recombinant TDP1, AlphaScreen DNA substrate cleavage | actives 0.28% (n = 350,000) | Potency, µM (doses to about 130 µM), for inactives: at the highest dose activity change, negative = inhibition, hits mostly inhibitors; note: potency is the fitted concentration of half-maximal effect; nearly all actives have a fitted effect of over 40% in size
# Target sequence (Q9NUW8 whole entry, looked up): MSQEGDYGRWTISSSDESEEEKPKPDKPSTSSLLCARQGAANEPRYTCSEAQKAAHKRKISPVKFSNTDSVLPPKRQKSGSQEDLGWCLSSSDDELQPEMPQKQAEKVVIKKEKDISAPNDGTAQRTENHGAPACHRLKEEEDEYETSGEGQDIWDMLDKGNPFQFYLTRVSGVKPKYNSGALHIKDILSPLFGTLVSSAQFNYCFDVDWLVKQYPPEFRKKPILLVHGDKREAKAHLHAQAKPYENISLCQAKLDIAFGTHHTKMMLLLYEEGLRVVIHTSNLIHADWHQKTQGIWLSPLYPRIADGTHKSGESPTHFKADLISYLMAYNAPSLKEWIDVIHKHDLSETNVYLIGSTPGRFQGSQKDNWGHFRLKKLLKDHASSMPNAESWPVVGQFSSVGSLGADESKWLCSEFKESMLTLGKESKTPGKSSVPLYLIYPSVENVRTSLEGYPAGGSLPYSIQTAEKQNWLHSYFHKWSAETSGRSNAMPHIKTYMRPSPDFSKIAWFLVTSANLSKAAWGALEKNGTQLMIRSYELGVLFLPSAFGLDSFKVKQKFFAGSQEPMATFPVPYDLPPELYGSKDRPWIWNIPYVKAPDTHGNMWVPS
#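 Here, a 5' biotin and 3' phosphotyrosine-FITC DNA oligonucleotide reports Tdp1 activity: intact substrate bridges AlphaScreen beads, while cleavage leaves a 3' phosphate and drops signal. All incubations at room temperature.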
# TDP1 cell CPT: growth inhibition of DT40 Tdp1-/-;hTDP1 cells with camptothecin (screen for TDP1 inhibitors) | chicken DT40 Tdp1-/-;hTDP1 cells + 20 nM CPT, ATP luminescence, 48 h | AID 686979 | Potency, µM (titrated, usually from 46.2 µM), without a hit: top-dose activity change, negative = growth inhibition, actives largely listed as inhibitors | actives 12% (n = 420,000); note: potency is the fitted concentration of half-maximal effect; nearly all actives have a fitted effect of over 55% in size
#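 Chicken DT40 Tdp1-/- cells stably complemented with human TDP1 were seeded at 400 cells/well in medium containing 20 nM camptothecin, exposed to pin-transferred compounds, and grown at 37 °C for at least 48 hr. Viability was read as ATP luminescence.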
# Giardia killer: Giardia lamblia killing | Giardia lamblia trophozoite viability | actives 0.15% (n = 340,000) | activity change, % at 7.66 µM, hits read low; in the data active = activity change below about -80%; inconclusive = between about -30% and that limit;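 note: parasites exposed to compound for two days anaerobically before the ATP read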
#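 Trophozoite viability was measured as ATP-dependent luminescence, read 15-30 min after reagent addition. Before that, parasites at 100 cells/well were exposed to compounds for 48 h, anaerobically, at 37 deg C.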
# ELG1 DNA repair: inhibitors of ELG1-dependent DNA repair in HEK293T cells; HEK293T ELG1-luciferase reporter, luminescence, 16 h; DNA damage induced by 5-fluorouridine; Potency, µM (titrated, usually from 46.1 µM), without a hit: at the top dose activity change, negative = inhibition, actives largely listed as inhibitors; actives 2.3% (n = 330,000); AID 504467; note: potency is the fitted concentration of half-maximal effect; nearly all actives have a fitted effect of over 55% in size
#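 Reporter activity after DNA damage by 5-fluorouridine is monitored. Compound-treated cells incubate 16 hr at 37 °C, then ONE-Glo is added for 30 min before luminescence reading.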
# DT40 TDP1 no CPT: qHTS for Inhibitors of human tyrosyl-DNA phosphodiesterase 1 (TDP1): qHTS in cells in absence of CPT. DT40 Tdp1-/- hTDP1 cells, no CPT, ATP luminescence, 48 h. Potency, µM (doses to about 46.2 µM), for inactives: at the highest dose activity change, negative = growth inhibition, most hits filed as inhibitors. actives 15% (n = 420,000). AID 686978, 2013; note: potency is the fitted concentration of half-maximal effect; nearly all actives have a fitted effect of over 55% in size
#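 Camptothecin absent (DMSO only). Human TDP1-complemented DT40 knockout cells, 400 cells/well, 37 °C for minimum 48 hr; ATP measured via CellTiter-Glo, 30 min dark incubation, luminescence.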
# IL-1B inflam inh: inhibitors of inflammasome signaling (IL-1 beta secretion). THP-1 LPS/ATP IL-1B secretion, AlphaLISA, 16 h; active compounds read low. activity change, % at 57.5 µM. actives 4.7% (n = 360,000). AID 743279; in the data active = activity change below about -50%; inconclusive = mostly about -30% to -49%
#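 Secreted IL-1B measured by AlphaLISA bead assay after 16 h compound exposure of THP-1 cells; compounds (final up to 57.5 uM) added 1 h before LPS (250 ng/mL) and ATP (1.25 mM) stimulation; lower signal means less secretion.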
# Numbers without * were called inactive; ? = inconclusive; / = not tested or not shown; [ ] = another dose, or the depositor's remark. A selection: hits, their analogues and other compounds. The true share with any hit is near 19%. Unless noted, calls come from the whole dose curve; as a rule, active = well fitted curve in the direction sought with a large enough effect; inconclusive = small, poorly fitted or top-dose-only effect, or another doubt; inactive = no such curve, though single readings can be large; an effect the other way counts as inactive or inconclusive. % is set by controls: 0 for no effect and ±100 for the full control effect.
SMILES,TDP1 inh,TDP1 cell CPT,Giardia killer,ELG1 DNA repair,DT40 TDP1 no CPT,IL-1B inflam inh
COc1ccccc1N1CCN(C(=O)c2cc(S(=O)(=O)N3CCCCC3)ccc2C)CC1,2.1%,?,31.6,?,?,21.5
COc1ccc(Nc2nnc(SCC(=O)c3cc(C)n(CC4CCCO4)c3C)s2)cc1 (centres undefined),2.9%,18.4µM*,12.7,?,?,0.6
Cc1c(C(=O)OC2CCC(C)CC2)[nH]c2c1C(=O)CC(c1ccc(N(C)C)cc1)C2 (centres undefined),2.5%,-19.4%,/,/,-16.4%,/
COc1ccc(-n2nnc3c(SCC(=O)NCc4ccco4)ncnc32)cc1,4.0%,?,29.4,-10.4%,2.91µM*,-16.2
Cc1cccc(N2CCN(C(=O)C3CCC(=O)N(C4CC4)C3)CC2)c1C (centres undefined),0.9%,16.4µM*,-10.5,-1.5%,?,34.4
Cc1ccccc1NC(=O)CSc1nc(N)c(C#N)cc1C#N,3.5%,-9.1%,16.3,5.7%,-5.4%,-3.7
CCC(CC)C(=O)Nc1cccc(-c2nc3ccccc3o2)c1,0.0%,?,3.5,-18.3%,16.4µM*,-23.3
CCOc1ccc2nc(N(CCN(C)C)C(=O)c3ccc4c(c3)CCCC4)sc2c1,12.9%,?,-23.7,15.8%,?,-64.7*
COc1ccc(S(=O)(=O)N2CCCCC2c2cc(C(=O)NCc3cccnc3)no2)cc1 (centres undefined),/,29.1µM*,/,/,?,7.7
CCc1ccc(CNCCSc2nnnn2C)cc1,-1.8%,-29.1%,-9.8,13.1%,-12.5%,-10.6
CCOc1ccc(-c2cn3c(n2)sc2cc(C(=O)NCCCN4CCCCC4)ccc23)cc1,-7.8%,1.64µM*,/,/,1.64µM*,/
CC(C)CC(=O)NC(=S)Nc1ccc(S(=O)(=O)NC(C)(C)C)cc1,2.8%,?,-2.8,-27.6%,23.1µM*,-6.5
CC(C)C[C@H](NC(=O)[C@H](CCC(N)=O)NC(=O)[C@H](CCCCN)NC(=O)[C@H](CCC(N)=O)NC(=O)[C@@H](N)CCC(=O)O)C(=O)N[C@@H](CCC(N)=O)C(=O)O,4.9%,-1.4%[4.12 µM],/,/,7.5%[4.12 µM],/
CC(c1ccco1)N(C(=O)COc1ccc(Cl)cc1)c1ccccn1 (centres undefined),-1.0%,?,-7.6,?,?,-9.2
COCCCNCCCCOc1ccc(Br)cc1C,5.1%,?,-11.0,9.2%,23.1µM*,-56.1*
CCc1ccc(NC(=O)Cn2cnc3sc(C)c(S(=O)(=O)N4CCC(C)CC4)c3c2=O)cc1,2.9%,-5.8%,/,/,-27.0%,/
Cc1ccc(NC(=O)c2nn(C34CC5CC(CC(C5)C3)C4)cc2[N+](=O)[O-])cc1,-3.9%,23.1µM*,1.3,10.1%,?,-24.2
CCOC(=O)C(CC)Sc1ccc2nnc(CCNS(=O)(=O)c3ccc(C)cc3)n2n1 (centres undefined),0.0%,?,/,/,?,/
COc1ccc(NC(=O)c2nn(C)cc2[N+](=O)[O-])cc1,-1.3%,0.6%,-23.2,?,-1.7%,7.3
CCOc1ccc(-c2cn3c(n2)sc2cc(C(=O)NCCCN(CC)CC)ccc23)cc1,1.3%,0.731µM*,/,/,0.82µM*,/
CCCn1c2ccccc2c2nnc(SCC(=O)Nc3ncccn3)nc21,-4.5%,25.9µM*,-15.0,?,?,1.0
O=C(CN(C(=O)c1csnn1)c1ccc(Br)cc1)NC1CCCCC1,8.4%,2.5%,21.2,?,-21.2%,-0.4
c1ccc(-c2cn(-c3ccccc3)c3ncnc(N4CCCCC4)c23)cc1,-8.0%,9.2µM*,-7.9,?,18.4µM*,-57.3*
COc1ccc(NC(=O)COC(=O)c2ccc(S(=O)(=O)N(C)c3ccccc3OC)cc2)cc1,/,-3.7%,8.5,/,18.7%,0.0
CNc1nc(-c2cccc(NS(C)(=O)=O)c2)nc2ccccc12,/,-23.3%,/,/,-4.5%,/
SMILES,TDP1 inh,TDP1 cell CPT,Giardia killer,ELG1 DNA repair,DT40 TDP1 no CPT,IL-1B inflam inh
CCOC(=O)C1C(=O)Oc2ccc3ccccc3c2C1C1CCOC1=O (centres undefined),6.9%,?,-16.3,10.4%,14.6µM*,16.5
CCn1ccnc1CC1COc2ccccc2O1 (centres undefined),11.8%[56.1 µM],2.0%,3.3,15.3%,-12.0%,-6.0
O=c1[nH]c(Nc2ccccn2)cc2ccccc12,/,?,-2.2,/,?,24.1
O=C(NNC(=O)c1cccs1)c1csc(N2CCOCC2)n1,-4.2%,-19.7%,10.5,21.0%,-0.8%,13.0
CCCCN1C(=O)C(CC(=O)NC(c2ccccc2)c2ccccc2)CC(C(=O)N(C)C)=C1C (centres undefined),/,-9.7%,/,/,4.3%,21.2
COc1ccc(-n2ccnc2CN2CCCC(CO)(Cc3cccc(OC)c3)C2)cc1 (centres undefined),/,?,-15.3,-21.3%,25.9µM*,2.2
C[C@H]1Cn2cnc(C(=O)Nc3ccccc3)c2C(=O)N1,/,-9.9%,/,/,-25.6%,-21.2
Cc1sc2nc(C3CC3)nc(SCC(=O)N3CCc4ccccc4C3)c2c1C,2.8%,?,1.1,?,20.6µM*,-75.5*
CN1C(=O)/C(=C/c2ccccc2OCc2ccccc2F)NC1=S,4.0%,-4.4%,-4.9,1.0%,0.1%,1.8
Cc1ccc(NS(=O)(=O)c2cc(OCC(N)=O)c(C)cc2Cl)cc1C,5.5%,20µM*,11.9,?,?,31.0
C=C1CC2C3CC[C@@]4(OCOC45COCO5)[C@@]3(C)C(O)CC2[C@@]2(C)CCC(=O)C=C12 (some centres undefined),4.5%,?,8.3,?,18.4µM*,-100.6*
Cc1nn(-c2ccccc2)c2c1N(CCCC(=O)NCc1ccc(N(C)C)cc1)C(=O)CS2,8.4%,23.1µM*,/,/,23.1µM*,/
COC/C=C/C1=CC2=CC(=O)C(C)(OC(=O)c3cnc4ccccc4n3)C(=O)C2=CN1Cc1ccccc1 (centres undefined),16.4%[12.3 µM],?,-5.1,?,16.4µM*,0.0
Cc1cc(C#Cc2c(-c3ccccc3)n(C)c3ccccc23)ccc1F,/,?,3.3,-5.3%,-26.5%,2.5
Cc1ccc(Cl)cc1N1CCN(C(=O)C2CCC(=O)N(C3CCCCCC3)C2)CC1 (centres undefined),3.0%,6.51µM*,25.6,-6.6%,2.91µM*,29.8
Cc1ccc(-c2csc(=Nc3ccccc3)n2Cc2ccc3c(c2)OCO3)cc1C,-4.5%,?,/,/,6.51µM*,/

# Assay outcomes as filed in PubChem.
